Measurements from the supplement of paper PMC6555819.

Legend:
Assay in all cases: PBM binding z-score (relative to random genomic background probes); higher = stronger binding; sequences stand for … in GC…GCGATTGACAGCGTAGAATGAAGG
[1] = tested on: FXR:RXRa (NR concentration 270 nM, RXRa partner concentration 90 nM)
Outline: (§1)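 Binding z-scores were set against random background probes. The data came from custom Agilent 4×180K protein-binding microarrays carrying double-stranded probes with 34-nt variable regions, incubated 1 h with ligand-free nuclear receptor dimers. Partner-specific antibodies detected binding, and scanned fluorescence was regression-normalized.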

[2] = tested on: LXRa:RXRa (NR concentration 270 nM, RXRa partner concentration 90 nM)
Outline: as §1

[3] = tested on: LXRa homodimer (NR concentration 270 nM)
Outline: as §1

[4] = tested on: LXRb:RXRa (NR concentration 270 nM, RXRa partner concentration 90 nM)
Outline: as §1

[5] = tested on: LXRb homodimer (NR concentration 270 nM)
Outline: as §1

[6] = tested on: PPARa:RXRa (NR concentration 270 nM, RXRa partner concentration 90 nM)
Outline: as §1

[7] = tested on: PPARg:RXRa (NR concentration 180 nM, RXRa partner concentration 90 nM)
Outline: as §1

[8] = tested on: PPARg:RXRa 270nM:90nM, anti-RXR (NR concentration 270 nM, RXRa partner concentration 90 nM)
Outline: as §1

[9] = tested on: PPARg:RXRa 30nM:10nM, anti-RXR (NR concentration 30 nM, RXRa partner concentration 10 nM)
Outline: as §1

[10] = tested on: PPARg:RXRa 90nM:30nM, anti-RXR (NR concentration 90 nM, RXRa partner concentration 30 nM)
Outline: as §1

[11] = tested on: PPARg:RXRa DBDmut IVT, anti-RXR (DBD mutation: RXRa K156A/R161A, NR concentration 270 nM, RXRa partner concentration 90 nM)
Outline: as §1

[12] = tested on: PPARg:RXRa IVT, anti-PPARg (NR concentration 270 nM, RXRa partner concentration 90 nM)
Outline: as §1

[13] = tested on: PPARg DBDmut:RXRa IVT, anti-PPARg (DBD mutation: PPARg1 K132A/R137A, NR concentration 270 nM, RXRa partner concentration 90 nM)
Outline: as §1

[14] = tested on: PPARg DBDmut IVT, anti-PPARg (DBD mutation: PPARg1 K132A/R137A, NR concentration 270 nM)
Outline: as §1

[15] = tested on: PPARg homodimer (NR concentration 180 nM)
Outline: as §1

[16] = tested on: PXR:RXRa (NR concentration 270 nM, RXRa partner concentration 90 nM)
Outline: as §1

[17] = tested on: PXR homodimer (NR concentration 270 nM)
Outline: as §1

[18] = tested on: RARa:RXR (NR concentration 270 nM, RXRa partner concentration 90 nM)
Outline: as §1

[19] = tested on: RARa homodimer (NR concentration 270 nM)
Outline: as §1

[20] = tested on: RARb:RXRa (NR concentration 270 nM, RXRa partner concentration 90 nM)
Outline: as §1

Row | Sequence | PBM binding z-score [1] | PBM binding z-score [2] | PBM binding z-score [3] | PBM binding z-score [4] | PBM binding z-score [5] | PBM binding z-score [6] | PBM binding z-score [7] | PBM binding z-score [8] | PBM binding z-score [9] | PBM binding z-score [10] | PBM binding z-score [11] | PBM binding z-score [12] | PBM binding z-score [13] | PBM binding z-score [14] | PBM binding z-score [15] | PBM binding z-score [16] | PBM binding z-score [17] | PBM binding z-score [18] | PBM binding z-score [19] | PBM binding z-score [20]
1 | ACTAGTTGGTCAGCTGAGGTCACATACAATTCGG | 2.13 | 2.95 | 2.7 | 3.37 | 0.543 | 3.41 | 1.77 | 1.98 | 0.658 | 1.17 | 1.59 | 2.44 | 0.89 | 0.482 | 2.09 | 5.26 | 1.85 | 4.17 | 0.305 | 3.4
2 | TCTAGTTGGTCACGGAGGTCACACACGACGGGTA | 3.14 | 3.39 | 2.59 | 3.33 | 0.773 | 4.01 | 3.79 | 4.11 | 3.73 | 3.75 | 2.46 | 4.2 | 1.49 | 1.18 | 3.41 | 4.41 | 1.8 | 4.53 | 1.29 | 3.82
3 | ACAGACAGGTTATGAAGGTAACTCAGGCTATCAT | 0.409 | 0.85 | 0.14 | 0.672 | 0.2 | 1.21 | 0.876 | 0.402 | -0.0537 | 0.403 | 0.3 | 0.659 | 0.714 | 0.581 | 0.432 | 0.377 | 0.271 | 0.863 | 0.217 | 0.899
4 | CCTACTGGGCCGTCAGGTCATTGATATCAACGTT | 1.31 | 0.772 | 0.809 | 1.21 | -0.585 | 1.71 | 0.704 | 1.92 | 0.179 | 1.15 | 1.17 | 2.14 | -0.782 | -0.667 | 0.741 | 1.33 | 0.502 | 1.53 | 0.0542 | 1.66
5 | TAGCCTAGGTCATGTGCCAGTATACCACGCGAAC | 4.24 | 3.24 | 0.572 | 2.7 | 0.626 | 3.58 | 2.79 | 2.86 | 0.838 | 2.06 | 1.78 | 3.01 | 0.0994 | 0.0439 | 1.55 | 1.53 | -0.113 | 2.34 | -0.178 | 3.74
6 | CCTCGGAGGACGACAGGAGGTCAGAGCTGCCAGA | 0.759 | 1.38 | 0.305 | 1.13 | -0.711 | 1.8 | 0.288 | 0.213 | -0.596 | -0.215 | -0.728 | -0.00812 | -0.427 | -1.79 | 1.19 | 1.89 | -0.155 | 2.06 | 0.247 | 2.18
7 | GGAACGAGGGCATTCGAGTTGGTAGCATGGCGAT | 0.825 | 0.72 | -0.575 | -0.0954 | -1.08 | 1.06 | 0.508 | 0.442 | -0.573 | -0.227 | 3.06 | 2.06 | -0.924 | 0.13 | -0.0441 | 2.69 | 0.354 | 0.386 | -0.393 | 1.86
